SMARCA2 activ: increases SMARCA2 function in MMTV reporter cells. actives 1% (n = 370,000). activation, % at 9.1 µM. MG213 cells, MMTV-luciferase reporter, dexamethasone, overnight. AID 652017; in the data active means activation above about 7.8%;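 further: 0% = vehicle wells and 100% = reference activator wells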
NR3A LBD binder: NR3A (human) ligand-binding domain modulation. NR3A LBD differential scanning fluorimetry, Tm shift; 0% = protein alone, 100% = glycine-bound protein. Tm shift relative to glycine control, % at 25 µM. AID 1259313. actives 2.5% (n = 340,000);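 active means melting temperature shift of at least 10% of the positive control shift, at one fixed dose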
NadD block: blocks S. aureus nicotinate mononucleotide adenylyltransferase; purified NadD enzyme, colorimetric absorbance read-out; inhibition, % at 20 µM; actives 0.78% (n = 360,000); in the data active means inhibition above about 26%
Vif inh: HIV Vif inhibition; inhibition, % at 7.49 µM; HEK293T cells, Vif self-association by quenched fluorescence, imaging, 24 h; actives 0.35% (n = 340,000); in the data active means inhibition above about 50%, passing the limit was not always enough
esBAF inh: SWI/SNF esBAF complex inhibition | reporter increase, % at 12.5 µM | mouse ES cells, Bmi1-luciferase knock-in reporter, 24 h; 100% = twice the neutral-well signal | actives 2% (n = 350,000) | AID 602393; in the data active means activation above about 40%;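 further: 0% = median of the plate's neutral control wells and 100% = double that signal; a rise in the Bmi1 reporter signal indicates esBAF inhibition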
SKN-1 block: inhibitors of C. elegans SKN-1 | C. elegans VP596 Pgst-4::GFP/RFP ratio, acrylamide-induced, 24 h | inhibition, % at 21.8 µM | actives 0.49% (n = 360,000);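 active means interference check ratio from 0.5 to 1.5 plus GFP to RFP signal ratio inhibition reaching or exceeding a fixed threshold, cut at about 30% in these data, passing the limit was not always enough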
An asterisk follows results filed as active; ? = inconclusive; nt = no result given. A selection: hits, their analogues and other compounds. The true share with any hit is near 5.2%.

SMILES	SMARCA2 activ	NR3A LBD binder	NadD block	Vif inh	esBAF inh	SKN-1 block
COC(=O)[C@H](CCSC)NC(=O)Nc1cccc(Br)c1	-1.6	16.9*	-3.8	10.1	nt	0.1
CC(C)(C)c1nnc(NC(=O)COc2ccc3c(c2)OCO3)s1	3.8	-7.7	-8.8	4.1	68.8*	9.6
CN(C)CCNC(=O)Cc1ncc(C(F)(F)F)cc1Cl	-1.2	-1.6	1.5	-0.3	-0.4	10.6
Oc1ccc(Br)cc1/C=N/n1cnc2ccccc21	3.0	-1.2	-3.9	nt	53.4*	8.0
CC(=O)OC[C@]1(OC(C)=O)C[C@@]23CC[C@H]4[C@@](C)(CCC[C@@]4(C)C(=O)O)[C@@H]2CC[C@@H]1C3	0.0	-8.0	24.2	2.8	-5.7	4.8
Cc1ccc2nc(-c3ccccc3)cc(C(=O)Nc3cccnc3)c2c1	4.1	-4.8	15.2	-11.0	2.9	1.3
O=C(Nc1nc(-c2ccc(Cl)s2)cs1)c1cccs1	-1.1	16.9*	0.6	-16.6	69.3*	48.2*
COc1cccc(-c2csc(/C(C#N)=C/Nc3cc4oc5ccccc5c4cc3OC)n2)c1	-0.4	0.6	15.6	-6.8	nt	11.9
O=C(Nc1ccccc1F)N1C[C@@H]2[C@H](c3ccccc31)[C@H](CO)N2C(=O)C1CCCC1	nt	nt	nt	nt	21.9	nt
C[C@@H]1CN([C@@H](C)CO)C(=O)c2ccccc2-c2ccccc2CO[C@@H]1CN(C)C(=O)Nc1ccccc1C(F)(F)F	nt	nt	nt	nt	4.7	nt
CCC(CC)c1nnc(NC(=O)c2cc(-c3ccccc3)nc3ccccc23)s1	-2.0	0.0	-0.9	1.7	nt	1.1
CCOC(=O)C1CCN(C(=O)c2cc(COc3ccc(OC)c4ccccc34)on2)CC1	5.0	-0.7	-3.4	-1.2	57.0*	-12.3
O=C(Nc1ccccc1)Nc1nnc(CSCc2ccccc2Cl)s1	6.0	30.3*	-0.5	-0.6	nt	9.5
O=C1C=CC2=C3c4cc(O)c(O)cc4CC3(O)COC2=C1O (stereo unspecified)	-0.1	-1.8	47.6*	3.6	-2.4	26.9
COc1ccc(/C=N/N=C/c2ccc(OC)cc2)cc1	3.3	0.9	-3.6	-5.1	?	-3.0
Cc1cc(S(=O)(=O)Nc2ccc(C(=O)NCC(c3ccccc3)N(C)C)cc2)ccc1F (stereo unspecified)	0.2	0.7	-7.2	9.7	3.1	3.0
CCOC(=O)/C(=N/Nc1ccc(C)cc1)S(=O)(=O)c1ccc(Cl)cc1	3.4	0.2	-1.6	-3.5	54.1*	-1.1
COCC(=O)Nc1nnc(-c2ccc(C(C)(C)C)cc2)s1	2.4	-0.4	-5.5	18.1	-18.0	-7.0
O=C(Nc1cnc2ccccn2c1=O)c1ccc(Cl)cc1	7.3	0.0	2.2	nt	42.8*	14.1
CC(=O)N(C)C[C@H]1Oc2ncc(C#CCC3CCCC3)cc2C(=O)N([C@H](C)CO)C[C@@H]1C	nt	nt	nt	nt	-1.5	nt
C[C@H]1CN([C@@H](C)CO)S(=O)(=O)c2ccc(-c3ccncc3)cc2O[C@H]1CN(C)C(=O)C1CCCCC1	nt	nt	nt	nt	8.8	nt
O=C(Nc1cccc(C(F)(F)F)c1)N1CCC(c2nc(-c3ccc(F)cc3)no2)CC1	-2.2	20.7*	-7.3	-20.5	-0.1	-6.0
O=C(Nc1ccon1)c1sc2cc(F)ccc2c1Cl	5.3	-1.5	-0.8	2.1	70.9*	9.5
Cc1cc(=O)oc2cc(OCCCC[n+]3ccccc3)ccc12	-1.8	-3.7	-3.4	-0.8	nt	2.7
CCc1ccc(-c2ccc(SCC(=O)NC3CCCC3)nn2)cc1	-3.6	nt	-2.8	-9.4	47.2*	4.9
SMILES	SMARCA2 activ	NR3A LBD binder	NadD block	Vif inh	esBAF inh	SKN-1 block
O=C(Nc1cccnc1)c1ccc(COc2ccccc2Br)cc1	-2.2	35.8*	-6.6	-3.1	11.9	18.4
Nc1c(NCCCN2CCOCC2)c2ccccc2oc1=O	nt	11.1*	-2.1	-0.5	0.6	0.9
CNC[C@H]1OCCCC[C@@H](C)Oc2ccc(NC(=O)Cc3ccccc3)cc2C(=O)N([C@H](C)CO)C[C@H]1C	nt	nt	nt	nt	-3.5	nt
CC(=O)Nc1cccc(NC(=O)COc2ccccc2C)c1	-0.2	-24.5	-1.2	-0.4	12.7	-6.8
O=C(/C=C/c1cc(Br)ccc1O)c1ccco1	3.2	-1.2	-5.9	5.4	nt	-3.8
Clc1ccc(-c2cn3c(n2)-c2ccccc2C3)cc1Cl	-0.2	29.6*	4.4	-9.7	nt	40.1*
CC1=Nc2ccccc2/C1=C\c1nc(-c2ccc(C(F)(F)F)cc2)oc1O	1.4	26.8*	-3.6	nt	4.4	59.7
O=C(Nc1ccc(N=Nc2ccccc2)cc1)c1cccc(Cl)c1	-2.3	25.6*	4.7	-0.4	0.5	-3.9
COc1cc(OC)cc(C(=O)Nc2ccc(C(=O)Nc3ccccc3OC)cc2)c1	-1.7	34.7*	-9.5	-9.0	-3.8	-10.9
O=C(C[C@H]1CC[C@H](NS(=O)(=O)c2ccccc2)[C@H](CO)O1)NCCN1CCCCC1	nt	nt	nt	nt	-3.3	nt
Cc1ccc(/C=C2/SC(=S)N(c3ccc(S(=O)(=O)Nc4nccs4)cc3)C2=O)cc1	-2.4	3.7	62.3*	-7.4	nt	-23.9
N#C[C@H]1[C@H](c2ccc(C3=CCCC3)cc2)[C@@H](CO)N1C(=O)NC1CCCC1	nt	nt	nt	nt	8.1	nt
CCOc1ccc2nc(NC(=O)Nc3ccccc3)sc2c1	2.0	35.5*	2.5	5.8	nt	-5.2
CCN(CC)CCN(C(=O)c1ccc(S(=O)(=O)N(CC)c2ccccc2)cc1)c1nc2c(OC)ccc(OC)c2s1	-0.6	11.9*	1.0	2.4	-1.9	-28.4
O=C(COC(=O)c1cccc(S(=O)(=O)N2CCOCC2)c1)Nc1nc(-c2ccccc2Cl)cs1	-1.0	-3.8	14.2	-3.9	52.0*	13.1
Cc1cccc(-c2nc(C#N)c(N3CCCCC3)o2)c1	1.6	1.2	-7.4	-12.9	50.0*	3.9
CC(=O)c1ccc(NC(=O)NC2CCCCCCC2)cc1	2.6	2.2	-1.2	-7.3	68.2*	6.5
C[C@@H](NC(=O)C[C@@H]1C[C@H]2c3cc(NC(=O)CN(C)C)ccc3O[C@H]2[C@@H](CO)O1)c1ccccc1	nt	nt	nt	nt	4.6	nt
CC1CC(C)CN(CCCNC(=O)c2ccc3nc(N4CCCCC4)sc3c2)C1 (stereo unspecified)	5.1	-0.9	-6.3	-0.6	55.4*	-3.7
O=C(Nc1ccc2c(c1)OCCO2)c1ccc(Br)s1	-1.5	6.6	-7.5	12.8	nt	10.8
O=c1c2c3c(sc2nc2n1CCCCC2)CCC3	0.5	0.5	-1.0	-6.4	12.6	-9.1
CCSc1nnc(-c2cccs2)o1	4.0	-9.7	9.1	1.1	43.6*	12.5
C[C@H](CO)N1C[C@H](C)[C@H](CN(C)S(=O)(=O)c2ccc(F)cc2)OCCCC[C@H](C)Oc2ccc(NS(=O)(=O)c3cccs3)cc2C1=O	nt	nt	nt	nt	7.1	nt

Source: PubChem
